The whole screen tested about 39,000 compounds, of which about 3,300 (8.5%) were called active. The sample as a whole holds a higher share of actives than the screen did.
What follows are molecules tested on HepG2 (assay: cytotoxicity call (relative viability < 0.9)). Conditions: 10 µM.

Structure (SMILES)	cytotoxicity call
C[C@H](CO)N1C[C@H](C)[C@@H](CN(C)C(=O)Nc2ccc(C(F)(F)F)cc2)Oc2c(NC(=O)NC3CCCCC3)cccc2C1=O	inactive
C[C@H]1CN([C@@H](C)CO)C(=O)c2cccc(NS(=O)(=O)c3cn(C)cn3)c2O[C@@H]1CN(C)S(=O)(=O)c1ccc(Cl)cc1	inactive
CCCCCCCCCCCCCCCCCCCC(=O)N[C@H]1CC[C@@]2(C)[C@@H](C1)C[C@@H](O)[C@@H]1[C@@H]2C[C@H](O)[C@]2(C)[C@@H]([C@H](C)CCC(=O)O)CC[C@@H]12	inactive
C[C@H](CO)N1C[C@H](C)[C@H](CN(C)Cc2ccc(C(F)(F)F)cc2)OCCCC[C@H](C)Oc2ccc(NC(=O)C3CCCCC3)cc2C1=O	inactive
C[C@H](CO)N1C[C@H](C)[C@H](CN(C)C(=O)Cc2ccccc2)OCCCC[C@H](C)Oc2ccc(NS(=O)(=O)c3cccs3)cc2C1=O	inactive
C[C@H]1CN([C@@H](C)CO)C(=O)Cc2cc(NS(=O)(=O)c3ccccc3)ccc2O[C@@H]1CN(C)Cc1ccc(-c2ccccc2)cc1	inactive
COc1ccc(S(=O)(=O)Nc2ccc3c(c2)C(=O)N([C@H](C)CO)C[C@@H](C)[C@H](CN(C)Cc2ccccc2)OCCCC[C@H](C)O3)cc1	inactive
CCCCCCCCNC(C)C(O)c1ccc(SC(C)C)cc1 (stereo unspecified)	active
Cc1noc(C)c1S(=O)(=O)N(C)C[C@@H]1Oc2ccc(NC(=O)Cc3ccccc3)cc2CC(=O)N([C@@H](C)CO)C[C@@H]1C	inactive
C[C@@H]1CCCCO[C@H](CN(C)Cc2ccc(C(=O)O)cc2)[C@@H](C)CN([C@@H](C)CO)C(=O)c2cc(NC(=O)Nc3cccc4ccccc34)ccc2O1	inactive
Cc1noc(C)c1S(=O)(=O)Nc1ccc2c(c1)C(=O)N([C@H](C)CO)C[C@@H](C)[C@@H](CN(C)S(=O)(=O)c1cn(C)cn1)OCCCC[C@@H](C)O2	inactive
Cc1ccc(S(=O)(=O)Nc2ccc3c(c2)C(=O)N([C@H](C)CO)C[C@@H](C)[C@H](CN(C)C(=O)C2CCCCC2)OCCCC[C@@H](C)O3)cc1	inactive
C[C@@H]1CCCCO[C@@H](CN(C)C(=O)c2ccccc2)[C@H](C)CN([C@@H](C)CO)C(=O)c2cc(NS(=O)(=O)c3ccccc3)ccc2O1	inactive
CC(=O)n1cc([C@@H]2C=C(C(=O)N3CCN(Cc4ccc5c(c4)OCO5)CC3)O[C@H](OCc3ccc(COC(=O)NCCCCCC(=O)NO)cc3)C2)c2ccccc21	inactive
COc1ccc(S(=O)(=O)Nc2ccc3c(c2)C(=O)N([C@H](C)CO)C[C@@H](C)[C@H](CN(C)C(=O)Nc2ccc(F)cc2)OCCCC[C@@H](C)O3)cc1	inactive
CN(C)CCCNC(=O)C[C@@H]1CC[C@H](NS(=O)(=O)c2ccccc2)[C@H](CO)O1	inactive
CS(=O)(=O)N1CCS(=O)(=O)[C@H]2CCN(CC3CC3)CC[C@@H]21	inactive
C[C@@H]1CN([C@H](C)CO)C(=O)Cc2cc(NC(=O)CCN3CCOCC3)ccc2O[C@H]1CN(C)S(=O)(=O)c1cccs1	inactive
CCNC(=O)[C@H]1[C@H](CO)[C@H]2Cn3c(ccc(-c4ccc(OC)cc4)c3=O)[C@@H]1N2S(C)(=O)=O	inactive
C[C@@H]1CN([C@@H](C)CO)C(=O)c2cc(NS(=O)(=O)c3cccs3)ccc2O[C@@H](C)CCCCO[C@H]1CN(C)C(=O)Nc1ccc(F)cc1	inactive
CCCCCOc1ccc(-c2ccc(-c3ccc(C(=O)N[C@H]4C[C@@H](O)[C@@H](O)NC(=O)[C@@H]5[C@@H](O)[C@@H](C)CN5C(=O)[C@H]([C@@H](C)O)NC(=O)[C@H]([C@H](O)[C@@H](O)c5ccc(O)cc5)NC(=O)[C@@H]5C[C@@H](O)CN5C(=O)[C@H]([C@@H](C)O)NC4=O)cc3)cc2)cc1	active
COc1ccc(S(=O)(=O)N(C)C[C@H]2Oc3c(NC(=O)c4ccncc4)cccc3C(=O)N([C@@H](C)CO)C[C@H]2C)cc1	active

Structure (SMILES)	cytotoxicity call
Cc1ccc(S(=O)(=O)N(C)C[C@@H]2Oc3ccc(N(C)C)cc3CC(=O)N([C@@H](C)CO)C[C@H]2C)cc1	inactive
C[C@H]1CN([C@@H](C)CO)C(=O)Cc2cc(NS(=O)(=O)c3ccccc3)ccc2O[C@@H]1CN(C)S(=O)(=O)c1cn(C)cn1	inactive
Cc1ccc(S(=O)(=O)N(C)C[C@@H]2Oc3ccc(NS(=O)(=O)c4ccccc4)cc3C(=O)N([C@H](C)CO)C[C@@H]2C)cc1	inactive
CC(=O)N[C@@H](Cc1cccc(F)c1)C(=O)O	inactive
COC(=O)[C@@H](O)c1ccccc1	inactive
C[C@@H]1CCCCO[C@H](CN(C)C(=O)Nc2ccc(F)cc2)[C@H](C)CN([C@H](C)CO)C(=O)c2cc(NC(=O)Nc3ccc(C(F)(F)F)cc3)ccc2O1	inactive
CN(C)CCC=C1c2ccccc2COc2ccccc21.Cl	active
C[C@@H]1CN([C@@H](C)CO)C(=O)c2cccc(NC(=O)Nc3ccc(F)cc3)c2O[C@@H]1CN(C)Cc1ccc(C(=O)Nc2ccccc2N)cc1	active
C[C@@H]1CN([C@@H](C)CO)C(=O)c2ccccc2-c2ccccc2CO[C@H]1CN(C)C(=O)c1cc(Cl)cc(Cl)c1	inactive
O=C(c1ccccc1O)N1CCOCC1	inactive
COc1ccc(S(=O)(=O)N(C)C[C@H]2Oc3ccc(NC(=O)C4CC4)cc3C(=O)N([C@@H](C)CO)C[C@@H]2C)cc1	active
COc1ccc([C@H]([C@H](Cc2ccccc2)OC(C)=O)N(C/C=C\[C@@H](O)c2ccccc2)[C@@H](Cc2ccccc2)C(OC)OC)cc1	inactive
O=C(CS(=O)(=O)c1cccc2nsnc12)N1CC(=O)N(CCc2ccccc2)C(=O)C1	inactive
C[C@H](CO)N1C[C@H](C)[C@@H](CN(C)S(=O)(=O)c2ccc(F)cc2)OCCCC[C@H](C)Oc2ccc(NS(=O)(=O)c3ccc(Cl)cc3)cc2C1=O	inactive
Cc1noc(C)c1NC(=O)Nc1ccc2c(c1)C(=O)N([C@H](C)CO)C[C@@H](C)[C@H](CN(C)Cc1ccc(C(F)(F)F)cc1)OCCCC[C@@H](C)O2	inactive
CO[C@H]1CN(C)C(=O)c2cc(NC(=O)C3CC3)ccc2OC[C@H](C)N(C(=O)CN2CCOCC2)C[C@@H]1C	inactive
Cc1noc(N)c1C(=O)O	inactive
COc1ccc(NC(=O)Nc2ccc3c(c2)C(=O)N([C@H](C)CO)C[C@@H](C)[C@H](CN(C)Cc2ccc(C(F)(F)F)cc2)O3)cc1	active
C[C@@H]1CN([C@@H](C)CO)C(=O)c2cc(NC(=O)CCC(F)(F)F)ccc2O[C@@H](C)CCCCO[C@H]1CN(C)Cc1ccc(Cl)c(Cl)c1	inactive
C[C@H]1CN([C@@H](C)CO)C(=O)c2cccc(NC(=O)c3ccc(-c4nccs4)cc3)c2O[C@@H]1CN(C)Cc1ccc2c(c1)OCO2	inactive
CC[C@H](C)[C@@H]([C@@H](CC(=O)N1CCC[C@H]1[C@H](OC)[C@@H](C)C(=O)N[C@@H](Cc1ccccc1)c1nccs1)OC)N(C)C(=O)[C@@H](NC(=O)[C@H](C(C)C)N(C)C)C(C)C	active
C[C@H]1CN([C@@H](C)CO)C(=O)Cc2cc(NC(=O)NC3CCCCC3)ccc2O[C@H]1CN(C)Cc1ccc(Oc2ccccc2)cc1	active

Structure (SMILES)	cytotoxicity call
C[C@@H]1CN([C@H](C)CO)C(=O)c2cc(NC(=O)NC3CCCCC3)ccc2O[C@@H](C)CCCCO[C@H]1CN(C)Cc1ccccc1	inactive
CC(C)CC#Cc1ccc2c(c1)O[C@H](CN(C)CC1CCOCC1)[C@@H](C)CN([C@H](C)CO)S2(=O)=O	inactive
O=C1O[C@H](c2ccccc2)[C@H](c2ccccc2)N2[C@H]1[C@@H](C(=O)Nc1nc3ccccc3s1)[C@]1(C(=O)Nc3ccc(C#CCCO)cc31)[C@H]2c1ccc(OCCO)cc1	inactive
Cc1noc(C)c1NC(=O)N(C)C[C@@H]1Oc2cc(Br)ccc2S(=O)(=O)N([C@H](C)CO)C[C@@H]1C	inactive
COc1ccc(S(=O)(=O)N(C)C[C@@H]2Oc3ncc(-c4ccncc4)cc3C(=O)N([C@H](C)CO)C[C@H]2C)cc1	inactive
Cc1nc2c(cc1C(=O)NN)c(=O)n(C)c(=O)n2C	inactive
COCC(=O)N1C[C@H](C)[C@@H](OC)CN(C)C(=O)c2ccc(NC(=O)Nc3ccccc3)cc2OC[C@H]1C	inactive
CC(C)NC(=O)N(C)C[C@H]1OCCCC[C@H](C)Oc2ccc(NC(=O)Nc3ccc(C(F)(F)F)cc3)cc2C(=O)N([C@@H](C)CO)C[C@H]1C	inactive
C[C@H](CO)N1C[C@H](C)[C@@H](CN(C)S(=O)(=O)c2ccc(F)cc2)Oc2ccc(NS(C)(=O)=O)cc2C1=O	inactive
Cc1ccc(S(=O)(=O)N[C@@H]2CC[C@@H](CC(=O)NCc3ccc(Cl)c(Cl)c3)O[C@@H]2CO)cc1	inactive
CCOC(=O)N1CCN(C(=O)CN(C)S(=O)(=O)c2ccc3c(c2)c(=O)n(C)c(=O)n3C)CC1	inactive
C[C@H]1CCCCO[C@@H](CN(C)C(=O)Nc2ccc3c(c2)OCO3)[C@@H](C)CN([C@@H](C)CO)C(=O)c2cc(NC(=O)Nc3ccccc3)ccc2O1	inactive
NCCn1cccn1	inactive
O=C(CCCCC(=O)N/N=C/[C@H](O)[C@@H](O)[C@H](O)[C@H](O)CO[C@H]1O[C@H](CO)[C@H](O)[C@H](O)[C@H]1O)NO	inactive
C[C@H](CO)N1C[C@H](C)[C@H](CN(C)CC2CCCCC2)OCCCC[C@H](C)Oc2ccc(NC(=O)Nc3ccc(F)cc3)cc2C1=O	active
O=C(C[C@H]1C=C[C@@H](NC(=O)CN2CCOCC2)[C@@H](CO)O1)NCc1cccc(F)c1	inactive
Cc1ccc(S(=O)(=O)N(C)C[C@H]2Oc3c(NC(=O)C4CCOCC4)cccc3C(=O)N([C@@H](C)CO)C[C@H]2C)cc1	inactive
C[C@@H]1CN([C@H](C)CO)C(=O)c2cccc(NC(=O)C3CCOCC3)c2O[C@@H]1CN(C)S(=O)(=O)c1ccccc1	inactive
Cc1cc(-c2ccc3ccccc3n2)nc2ccc3ccccc3c12	inactive
N[C@H]1CCCC[C@@H]1OCc1ccccc1	inactive
C[C@H](CO)N1C[C@H](C)[C@@H](CN(C)Cc2ccc(Oc3ccccc3)cc2)Oc2ccc(NC(=O)Nc3ccc4c(c3)OCO4)cc2CC1=O	inactive
C[C@H](CO)N1C[C@H](C)[C@H](CN(C)S(C)(=O)=O)Oc2ccc(NC(=O)CCC(F)(F)F)cc2CC1=O	inactive

From the antibiotic and cytotoxicity screens of Wong et al. (2023)
